Data reported in PubChem BioAssay AID434970 (Sanford-Burnham Center for Chemical Genomics, 2010).
Screen size: about 11,000 compounds; about 310 (2.8%) were called active. Rule as the data show it: active = activity change below about -85%; inactive = the rest. What follows is part of a selection rich in actives, with near analogues and random picks from the rest.

test system: intestinal alkaline phosphatase [Mus musculus]; assay: mouse intestinal phosphatase enzyme activation – biochemical, luminescence, single concentration, confirmation (AID 434970); details: purified mouse IAP, CDP-Star luminescence, 30 min, at 10 µM; activation factor: measured here: IAP activation factor, stronger effect = higher value; activity change, negative = activation: stronger effect = lower value

Structure (SMILES) | activation factor | activity change, negative = activation
COc1cc(NC(=O)C(Cc2ccccc2)n2cccc2)cc(OC)c1 (stereo not given) | 1.12 | -12.3% (inactive)
COc1cccc(NC(=O)CN(c2cccc(C(F)(F)F)c2)S(C)(=O)=O)c1 | 1.12 | -12.2% (inactive)
O=C(Nc1ccc(SC(F)F)cc1)c1cccc2nc3ccccc3nc12 | 0.946 | 5.4% (inactive)
Cc1cc(N2CCN(C)CC2)nc2ccc(NC(=O)c3ccc4c(c3)OCO4)cc12 | 1.03 | -2.9% (inactive)
C#CCOCCOCCOCCNc1nc(N2CCN(C(=O)CCCCCCCCCCNC(=O)[C@H](CO)n3cc(CCCSC)nn3)CC2)nc(N2CCN(C(=O)CCCCCCCCCCNC(=O)[C@H](CCCCN)n3cc(C[C@@H](C)CC)nn3)CC2)n1 | 2.83 | -183% (active)
CNC(=O)CCC(=O)Nc1ccc(C(=O)OC)cc1 | 0.98 | 2.05% (inactive)
S=C(NCc1cccnc1)Nc1cc(Cl)cc(Cl)c1 | 1.38 | -38.4% (inactive)
C#CCOCCOCCOCCNc1nc(N2CCN(C(=O)CCCCCCCCCCNC(=O)[C@@H](CCSC)n3cc(CCO)nn3)CC2)nc(N2CCN(C(=O)CCCCCCCCCCNC(=O)[C@H]([C@@H](C)CC)n3cc(CCCCCN)nn3)CC2)n1 | 7.35 | -635% (active)
FC(F)Sc1ccc(NC(=S)NC2CCCC2)cc1 | 1.23 | -22.6% (inactive)
Cc1ccc(-c2nnc(SCC(=O)NNC(=O)COc3cccc4ccccc34)n2C)cc1 | 1.03 | -3.2% (inactive)
CC(C)N(C(=O)[C@H]1C[C@H](CC(=O)NCCC2=CCCCC2)C(=O)N2CCc3c([nH]c4ccc(Cl)cc34)[C@]12C)C(C)C | 1.23 | -23.5% (inactive)
CCn1c(CSc2nc3ccccc3[nH]2)nc2cc(C(=O)O)ccc21 | 0.865 | 13.6% (inactive)
COc1ccc(Cl)cc1NC(=O)CCc1ccccc1 | 0.97 | 3% (inactive)
CCOC(=O)C1=CN(Cc2cccc(F)c2)S(=O)(=O)NC1c1ccc(Br)cc1F (stereo not given) | 0.921 | 7.85% (inactive)
Cc1ccc(NC(=O)CSCC(=O)O)c(C)c1 | 1.07 | -7.15% (inactive)
O=C(CN1CCOCC1)Nc1cccc(C(=O)Nc2cccc(C(F)(F)F)c2)c1 | 1.03 | -2.95% (inactive)
COCC(C)NCc1cccc(OC)c1OC (stereo not given) | 1.14 | -14.2% (inactive)
O=C(Cn1cc(C(=O)c2ccco2)c2ccccc21)NCc1ccco1 | 0.907 | 9.3% (inactive)
CCN1Cc2cc(OC)ccc2-c2ccccc2S1(=O)=O | 1.15 | -14.7% (inactive)
CCc1ccc(NC(=S)NC2CC3CCCC(C2)N3Cc2ccccc2)cc1 (stereo not given) | 2.7 | -170% (active)
CN1C(=O)CSc2ccc(NC(=O)NCCC3=CCCCC3)cc21 | 2.22 | -122% (active)
Cc1ccc(CNC(=O)C2(NC(=O)Nc3ccc(C)cc3)CCCCC2)cc1 | 2.98 | -198% (active)
O=C(N/C=C/c1ccccc1)Nc1ccc(Cl)cc1 | 2.71 | -171% (active)
O=C(C[C@H]1C[C@H](C(=O)N2CCOCC2)[C@@]2(CCC3CCCC3)c3[nH]c4cc(-c5ccco5)ccc4c3CCN2C1=O)NCCc1ccccn1 | 1.17 | -17.2% (inactive)
CCOC(=O)c1cnc(SCc2cccc(C)c2)nc1N | 1.08 | -7.85% (inactive)
O=S(=O)(Nc1ccccc1)c1ccc(Oc2ncc(C(F)(F)F)cc2Cl)cc1 | 0.903 | 9.65% (inactive)
CC1CCCCC1NC(=S)Nc1ccc(SC(F)F)cc1 (stereo not given) | 1.52 | -51.8% (inactive)
CCOc1ccc2nc(SCC(=O)N(C)C3CCS(=O)(=O)C3)[nH]c2c1 (stereo not given) | 0.928 | 7.2% (inactive)

Structure (SMILES) | activation factor | activity change, negative = activation
Cc1cccc(NC(=O)NC2CCCCCCC2)c1 | 2.45 | -145% (active)
COC(=O)c1c(N)n(CCCN2CCOCC2)c2nc3ccccc3nc12 | 0.983 | 1.65% (inactive)
N#Cc1c2c(c(NCc3cccnc3)n3c1nc1ccccc13)CCC2 | 0.779 | 22.1% (inactive)
COC(=O)[C@H](CCSC)NC(=O)Cn1cnc(C(=O)Nc2ccc(C)c(C)c2)n1 | 0.956 | 4.35% (inactive)
Cn1cc(CN2CCC(C(=O)Nc3cccc(-c4cccc(F)c4)c3)CC2)cn1 | 2.29 | -129% (active)
c1ccc(NC2=NCCCCS2)cc1 | 1.06 | -5.6% (inactive)
Cc1c(Cl)cccc1NC(=S)NCc1ccccc1 | 1.04 | -4% (inactive)
CC(C)(C)c1ccc(NC(=O)Nc2ccc(F)cc2)cc1 | 1.65 | -65.3% (inactive)
Cc1ccc(NC(=O)Nc2ccc3c(c2)N(C)C(=O)CS3)cc1C | 1.92 | -91.7% (inactive)
COc1cc(OC)c2c(-c3cccc(-c4ccc(OC(F)(F)F)cc4)c3)cc(=O)oc2c1 | 0.834 | 16.6% (inactive)
O=S(=O)(Nc1ccc(Cl)c(C(F)(F)F)c1)c1cnc[nH]1 | 0.887 | 11.3% (inactive)
Cc1ccccc1OCC(=O)OC(C)CN1CCN(C)CC1 (stereo not given) | 0.998 | 0.2% (inactive)
COc1cc(-c2nnc(COC(=O)CSc3cc(C)c4ccccc4n3)o2)cc(OC)c1OC | 0.99 | 0.95% (inactive)
C[C@H](CO)N1C[C@H](C)[C@@H](CN(C)S(=O)(=O)c2ccc(F)cc2)Oc2ccc(NC(=O)Nc3ccc4c(c3)OCO4)cc2C1=O | 1.82 | -81.6% (inactive)
CCCNC(=O)c1ccccc1NC(=O)CN(c1ccccc1OCC)S(C)(=O)=O | 1.15 | -15.4% (inactive)
O=C(Nc1cc(Cl)cc(Cl)c1)C1CCC(=O)N1Cc1ccccc1Cl (stereo not given) | 1.71 | -70.5% (inactive)
CCc1ccc(C(C)NC(=S)NCc2ccc(F)cc2)cc1 (stereo not given) | 1.11 | -10.5% (inactive)
c1coc(C2Nc3ccccc3C3OCCC23)c1 (stereo not given) | 1.1 | -10.4% (inactive)
COc1ccc(NC(=O)Cc2ccccc2)cc1 | 0.897 | 10.3% (inactive)
CC(C)(C)OC(=O)N[C@@H](Cc1ccccc1)c1nnc(SCC(=O)O)o1 | 0.956 | 4.4% (inactive)
NCCCCCc1nnc(SCC(=O)c2ccc(Cl)cc2)o1 | 1.08 | -7.9% (inactive)
CN1CCN(NC(=O)Nc2cc(Cl)cc(Cl)c2)CC1 | 2.2 | -120% (active)
Fc1cccc(NC(=S)NCc2ccc(Cl)cc2)c1 | 1.31 | -30.9% (inactive)
O=C(Nc1cc(Cl)cc(Cl)c1)c1cnn2cccnc12 | 0.974 | 2.55% (inactive)
CCNC(=O)COc1cc(C)c(Cl)c(C)c1 | 1 | -0.4% (inactive)
C#CCOCCOCCOCCNc1nc(N2CCN(C(=O)CCCCCCCCCCNC(=O)[C@H](CO)n3cc(CCCSC)nn3)CC2)nc(N2CCN(C(=O)CCCCCCCCCCNC(=O)[C@H](CCCN=C(N)N)n3cc(C[C@@H](C)CC)nn3)CC2)n1 | 5.98 | -498% (active)
CCCCNC(=O)C(C)N(CCN(C)C)C(=O)CCCN1C(=O)NC(c2ccc(Cl)cc2)C(C(=O)OCc2ccccc2)=C1C (stereo not given) | 1.19 | -18.9% (inactive)
